Laboratory results as given in PubChem BioAssay AID624330 (Southern Research Specialized Biocontainment Screening …, 2012).
Out of some 340,000 compounds screened, about 2,100 (0.62%) were called active.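 How the source made its calls: active means first-screen hits whose inhibition reached a set limit at any dose in the follow-up dose series; inconclusive means inhibition above the set first-screen limit but never retested; inactive means the rest.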 Only a sample is shown. Measured potencies and affinities stand elsewhere.

Target: Rac GTPase-activating protein 1 (Homo sapiens) (UniProt Q9H0H5)
Assay: MgcRacGAP GTPase-activating activity inhibitors, confirmation, biochemical, ADP Hunter fluorescence, primary and confirmatory (AID 624330);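 further: fluorescence reports GDP produced by GAP-driven GTP hydrolysis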
Details: MgcRacGAP-stimulated Rac1 GTP hydrolysis, at 30 µM, hits give high values, GST-tagged Rac1 F28L mutant substrate

Chain of Rac GTPase-activating protein 1 (Homo sapiens) (Q9H0H5 whole entry, looked up): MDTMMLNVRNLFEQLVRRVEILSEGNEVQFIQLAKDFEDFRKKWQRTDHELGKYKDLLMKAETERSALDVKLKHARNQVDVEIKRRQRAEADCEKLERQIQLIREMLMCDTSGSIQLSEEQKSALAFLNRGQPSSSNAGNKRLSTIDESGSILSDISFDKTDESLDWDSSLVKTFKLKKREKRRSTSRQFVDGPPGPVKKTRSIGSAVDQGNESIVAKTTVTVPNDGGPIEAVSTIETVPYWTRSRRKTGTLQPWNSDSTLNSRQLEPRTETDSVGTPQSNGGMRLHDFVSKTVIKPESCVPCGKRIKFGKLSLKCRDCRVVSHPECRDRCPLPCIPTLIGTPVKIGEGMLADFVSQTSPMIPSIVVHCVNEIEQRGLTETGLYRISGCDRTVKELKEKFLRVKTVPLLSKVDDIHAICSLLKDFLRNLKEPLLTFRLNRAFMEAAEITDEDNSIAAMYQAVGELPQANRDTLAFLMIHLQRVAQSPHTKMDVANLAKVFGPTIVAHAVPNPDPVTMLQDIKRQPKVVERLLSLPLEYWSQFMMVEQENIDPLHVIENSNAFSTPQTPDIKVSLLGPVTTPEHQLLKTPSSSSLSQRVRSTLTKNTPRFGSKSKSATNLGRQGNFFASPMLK

inhibition, inactive:
CCOCCCN(C(=O)CCC(=O)Nc1cc(C)on1)C(C(=O)NC(C)(C)C)c1ccccc1Cl (stereo not drawn) 5.98%
COc1ccc(-c2c(NC(=O)CC(C)C)n(C)c3ccccc3c2=O)cc1OC 4.25%
Cn1c(COc2ccc([N+](=O)[O-])cc2)nnc1SCC(=O)NCC1CCCO1 (stereo not drawn) 5.87%
CCN(CC)CCCNc1nc2ccccc2[nH]1 7.22%
CCN(CC)CCCNc1nc(-c2ccccc2)nc2ccccc12 17.7%
CCCCCCCCCCCCCCC(O)C[N+](C)(CCO)CCO (stereo not drawn) 20.8%
CCCCCC(O)CCCC(=O)O (stereo not drawn) 7.64%
CCOc1ccc(-n2nc3c(SCCN4CCCC4)nnc(C)c3c2C)cc1 10.3%
Oc1ccccc1Cc1c(O)ccc2ccccc12 23.7%
c1ccc2c(c1)ccc1ccccc12 -3.62%
Clc1cc2c(nn1)Nc1ccccc1S2 6.5%
c1ccc2c(c1)Nc1cc3ccccc3cc1S2 14.6%
FC(F)(F)c1cnc2c(c1)Nc1ccccc1S2 10.2%
COc1ccc(N/C=C2/Sc3ccccc3NC2=O)cc1 17.3%
COc1ccc2c(c1)S(=O)(=O)c1ccccc1N2 11.9%
c1ccc2c(c1)Nc1nccnc1S2 28.4%
Cn1c(N)c(C(=O)CSc2nnc(C3CC3)n2Cc2ccccc2)c(=O)[nH]c1=O 2.66%
N#Cc1ccc(OCC(=O)N2CCN(S(=O)(=O)c3cccc(Cl)c3)CC2)cc1 -0.69%
COc1ccc(NC(=O)CN(C)C(=O)/C=C/c2cn(-c3ccccc3)nc2-c2ccc(C)cc2)cc1 9.39%
CCOC(=O)Cc1csc(NC(=O)c2csc(C)c2)n1 9.83%
Cc1cc(OCCN2CCC(Cc3ccccc3)CC2)ccc1[N+](=O)[O-] 22%
CCOc1ccccc1OCCOCCN1CCN(Cc2ccccc2)CC1 26.4%
Cc1cc(OCCN2CCCC2)ccc1[N+](=O)[O-] 19.6%
O=C(c1ccccc1)c1ccc(OCCOCCN2CCN(Cc3ccccc3)CC2)cc1 25.1%
COc1cccc(NS(=O)(=O)c2c(C)nc3sccn3c2=O)c1 4.23%
CCc1cc(C(=O)NCC(c2ccco2)N2CCCCC2)sc1C (stereo not drawn) 5.34%
Cc1cccc(C(=O)OCC(=O)N2CCCCCC2)c1C 2.72%
CCN(C[C@H]1N[C@@](Cc2ccccc2)(C(=O)OC)[C@H]2C(=O)N(Cc3ccccc3)C(=O)[C@@H]12)C(=O)Nc1ccc(C)cc1 4.71%
CCOC(=O)c1ccc(NC(=S)N2CCC(C(N)=O)(N3CCCCC3)CC2)cc1 -1.44%
CCN(CC)CCSc1nc(O)c(Cc2ccccc2)c(=O)n1-c1ccccc1 2.56%
Cc1ccc(C(=O)NCCCN2CCOCC2)cc1S(=O)(=O)N1CCCCC1 1.84%
O=C(CNCCN1CCOCC1)Nc1ccccc1Sc1ccccc1 24.9%
CN(C)S(=O)(=O)c1cc(NC(=O)CN2CCOCC2)ccc1Cl 2.76%
Cc1ccc(NC(=O)CN2CCOCC2)cc1S(=O)(=O)N1CCCCC1 7.06%
CCN1CCN(CC(=O)Nc2ccc(Cl)c(S(=O)(=O)N(C)C)c2)CC1 28.1%
Cc1ccccc1C(=O)NCC(=O)Nc1ccc(C)c(S(=O)(=O)N2CCCCCC2)c1 -0.01%
Cc1ccc(NC(=O)CCl)cc1S(=O)(=O)N1CCCCCC1 4.4%
Cc1ccccc1NC(=O)C(=O)NCCCN1CCOCC1 4.72%
CC(Oc1cccc(Cl)c1)C(=O)N1CCN(c2ncccn2)CC1 (stereo not drawn) 3.63%
O=C(Nc1ccccc1C(=O)O)c1cc(S(=O)(=O)N2CCOCC2)cs1 3.51%
Cc1ccc(/C=N/N2CCN(C3c4ccccc4-c4ccccc43)CC2)o1 8.36%
COc1ccc(N2CCN(C(=O)c3cc4c(s3)CCCCC4)CC2)cc1 14.7%
COCCn1c(SCC(=O)N2CCCCCC2)nnc1-c1ccco1 3.7%
CCC(CNC(=O)c1c(C)nn(-c2ccccc2)c1Cl)c1ccccc1 (stereo not drawn) -0.7%
Cc1ccc(S(=O)(=O)N2CCCCC2)cc1C(=O)N(C)CCOc1ccccc1 8.29%
O=C(Cn1cnc2c(nnn2-c2ccc(F)cc2)c1=O)NCC1CCCO1 (stereo not drawn) 8.9%
COc1cc(-c2csc(CCn3nc(C)cc3C)n2)cc(OC)c1OC 4.55%
Cc1cc(C)n(CCc2nc3c4ccccc4n(CC#N)c(=O)n3n2)n1 3.22%
COC(=O)C1CCN(S(=O)(=O)Cc2ccccc2Cl)CC1 7.49%
COc1cc(OC)c(OC)cc1C#N 2.13%
COc1cc2c(cc1OC)C1(CCCC1)CNC2C (stereo not drawn) 1.49%
O=C(Nc1ccc(F)cc1)C(NC1CCCCC1)c1ccccc1 (stereo not drawn) 9.33%
COc1ccc(C2=NS(=O)(=O)N(C)C(C(=O)N3CCCCC3C)=C2)cc1 (stereo not drawn) 2.61%
COc1ccc(C(C)C)cc1S(=O)(=O)Nc1ccccn1 -2.56%
COc1ccc(N(C(=O)c2ccncc2)S(=O)(=O)c2cccs2)cc1 5.29%
COc1ccc(C(=O)N(c2ccc(OC)cc2)S(=O)(=O)c2cccs2)cc1 3.2%
O=C(Nc1ccc(-c2nc3ccccc3[nH]2)cc1)c1ccc2c(c1)OCO2 0.3%
COc1ccccc1C1C2=C(N=C3SCC(=O)N31)c1ccccc1CC2 (stereo not drawn) 7%
CCOC(=O)c1cc(-c2ccccc2)nn1CCC#N 8.67%
COc1ccc(OCc2nn3c(Cn4cnc5ccccc54)nnc3s2)cc1 19.9%
Cc1ccnc(SCc2cn3c(C)cccc3n2)n1 0.6%
COc1cc(/C=C/C(=O)OCC(=O)NC2CCS(=O)(=O)C2)ccc1OC(F)F (stereo not drawn) 2.44%
COc1cccc(/C=C/C(=O)OCC(=O)NCC2CCCCC2)c1OC -1.97%
COc1cc(/C=C/C(=O)OCC(=O)NC2CCCCCCC2)ccc1O 26.5%
COc1ccc(/C=C/C(=O)OCC(=O)NC2CCS(=O)(=O)C2)cc1 (stereo not drawn) -1.92%
COc1cc(/C=C/C(=O)OCC(=O)NCCC2=CCCCC2)cc(OC)c1OC -10.3%
COc1ccc(/C=C/C(=O)OCC(=O)NCCC2=CCCCC2)cc1OC 4.2%
CCCSCCCNC(=O)c1ccc(C)c(NC(=O)C2=C(C)OCCS2)c1 6.84%
CCC(=O)N1C(=O)CCN(C(C)=O)c2ccccc21 11.8%
COc1cccc(NC(=O)CN(C)C(=O)C(CCSC)NC(=O)c2ccco2)c1 (stereo not drawn) 1.87%
Cc1nn(C)c(=S)[nH]c1=S -2.65%
O=C(NCc1nc2ccccc2[nH]1)c1cccc(S(=O)(=O)N2CCCCC2)c1 1.53%
COc1cc(/C=N/NC(=O)c2sc(N)c(C#N)c2C)cc(Br)c1O 11.7%
Cc1c(C(=O)N/N=C/c2cccnc2)sc(N)c1C#N 6.19%
COc1ccc(C(=O)NC2=Nc3ccccc3N=C(C)C2c2ccccc2)cc1 (stereo not drawn) 0.78%
Nc1cc(N)nc(SCC(=O)N2CCN(S(=O)(=O)c3ccccc3)CC2)n1 7.76%
c1ccc2c(c1)Nc1cc3ccccc3cc1O2 -1.21%
CCOc1cc(/C=N\NC(=O)Cn2nnc3ccccc32)ccc1O 28.1%
Cc1cccc(C(C)n2nnc3ccccc32)c1O (stereo not drawn) 6.53%
COc1ccc(/C=N/NC(=O)CCn2nnc3ccccc32)cc1 15.9%
COc1ccc(/C=N/NC(=O)C(C)n2nnc3ccccc32)cc1OC (stereo not drawn) 8.77%
COc1ccc(C(O)c2nc3ccccc3n2C)cc1OC (stereo not drawn) 3.18%
COc1ccc(/C=N/NC(=O)Cn2nnc3ccccc32)cc1OC 3.04%
COc1cccc(/C=N/NC(=O)CCn2nnc3ccccc32)c1 1.99%
COc1cccc(/C=N/NC(=O)C(C)n2nnc3ccccc32)c1 (stereo not drawn) 9.47%
O=C(c1ccnc(Cl)c1)N1CCCC(Nc2ccc(F)cc2)C1 (stereo not drawn) 6.71%
CCc1nnc(NC(=O)CSc2nnc(C3CC3)n2C)s1 3.03%
Cc1ccc(OC/C(O)=C(\C#N)c2nc3ccccc3s2)cc1 0.24%
CN(C1CCS(=O)(=O)C1)S(=O)(=O)c1ccc(N2CCCC2=O)cc1 (stereo not drawn) 14.4%
COc1ccc(CCNC(=O)C(=O)NCC2CCCN2S(=O)(=O)c2ccccc2)cc1OC (stereo not drawn) 1.68%
CC(NC(=O)Nc1ccc([N+](=O)[O-])cc1)C(c1cccs1)N1CCCC1 (stereo not drawn) 8.33%
COc1ccc(/C=N/NC(=O)CCn2c3ccccc3c3ccccc32)cc1OC -2.76%
COc1ccc(/C=N/NC(=O)CCn2c3ccccc3c3ccccc32)cc1O 11.7%
COc1ccc(CCc2ccc3cc(OC)ccc3n2)cc1 1.87%
O=C(O)c1ccccc1C(=O)N(Cc1ccccc1)Cc1ccccc1 4%
CC(C)[C@H](N)c1cn([C@@H](CO)C(=O)N2CCNCC2)nn1 6.71%
CCCc1c(C(=O)N/N=C/c2ccc3c(c2)OCO3)nnn1-c1nonc1N 3.5%
CC(C#N)(NC(=O)CN1CCN(S(=O)(=O)c2cccc(F)c2)CC1)C1CC1 (stereo not drawn) 23.8%
